Nrf2 activator: activates Nrf2 signaling | AREc32 ARE-luciferase reporter (MCF7-derived line), luminescence, 24 h | Potency, µM (series often up to 46.1 µM), without a hit: top-dose activation, most hits filed as activators | 410,000 tested, 0.31% active | AID 624171; also: % of control where 0% means no effect; nearly all actives have a fitted effect of over 65% in size
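For detection, Steady-Glo was added and plates sat 30 min at RT; before that, AREc32_Fluc cells grown overnight in OPTI-MEM/5% FBS had been treated with 23 nL compound for 24 hr at 37 deg C.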
A549 viability: counter-screen for Nrf2 inhibitors: cytotoxicity in A549 cells | 390,000 tested, 0.16% active | A549 ARE-Fluc cells, CellTiter-Fluor viability, 18-24 h | Potency, µM (top dose mostly 46 µM), for the others: top-dose activity change, negative = cytotoxicity, hits mostly inhibitors | AID 504648; also: % is scaled to controls: 0 for no effect and ±100 for the full control effect
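A549 ARE-Fluc cells in 5% FBS OPTI-MEM, 5000 cells/well, rested 2 h then exposed to compounds in concentration-response for 18-24 h at 37 °C. Viability by CellTiter-Fluor fluorescence (Ex 405/Em 525) after 30 min; luciferase luminescence (BugLite, 15 min, RT) read afterwards.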
ELG1 repair inh: inhibitors of ELG1-dependent DNA repair in HEK293T cells | HEK293T ELG1-luciferase reporter, luminescence, 16 h; DNA damage induced by 5-fluorouridine | AID 504467 | Potency, µM (top dose mostly 46.1 µM), for the others: at the top dose activity change, negative = inhibition, actives largely listed as inhibitors | 330,000 tested, 2.3% active; also: % is scaled to controls: 0 for no effect and ±100 for the full control effect; nearly all actives have a fitted effect of over 55% in size
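Step one: seed 2,000 cells per well. Step two: pin-transfer compound or DMSO alongside 5-fluorouridine. Step three: incubate 16 hr, 37 °C, 5% CO2. Step four: add ONE-Glo, wait 30 min, read luminescence.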
Nrf2 block: blocks Nrf2 signaling. Potency, µM (highest dose often 46 µM), for the others: at the highest dose activity change, negative = inhibition, most hits filed as inhibitors. AID 504444. A549 ARE-Fluc reporter, luciferase luminescence, 18-24 h. 360,000 tested, 2.1% active; also: % is scaled to controls: 0 for no effect and ±100 for the full control effect; nearly all actives have a fitted effect of over 60% in size
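Cells were seeded and rested 2 h, then exposed to compounds for 18-24 h. CellTiter-Fluor was read first as a viability measure. BugLite was added 15 min before the final luminescent read of ARE-luciferase activity in A549 cells.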
Numbers without * were called inactive; ? = inconclusive; . = no result shown. This is a sample that favours compounds with a hit; in the whole collection about 3.7% have one here. Calls follow the shape of the dose curve; as a rule, active = well fitted curve in the direction sought with a large enough effect; inconclusive = small, poorly fitted or top-dose-only effect, or another doubt; inactive = no such curve, though single readings can be large; an effect the other way counts as inactive or inconclusive. Potency is read from the fitted curve at half-maximal effect.

SMILES | Nrf2 activator | A549 viability | ELG1 repair inh | Nrf2 block
COc1ccc2[nH]c(C(=O)N3CCc4ccccc4C3)c(C)c2c1 | 3.3% | 8.6% | 2.9% | 18.4µM*
C=C1/C=C(\C)C(C)(O)CC(O)CC(=O)C(O)C(O)C(C)CC(C)OC(=O)/C(C)=C/CC/C=C/C(OC)C(O)CC(C)C1 (stereo not drawn) | 5.2% | -19.5% | 14.6µM* | ?
Cc1nc2c(cnn2-c2ccccc2Cl)c(=O)n1-c1ccc(N2CCC(C)CC2)cc1 | -0.4% | -19.0% | 16.4µM* | ?
O=C(CCNc1cc(Cl)cc(Cl)c1)c1cccs1 | 6.31µM* | 6.5% | 5.2% | 8.9%
CCOC(=O)c1c(-c2ccccc2)csc1NC(=O)CSc1nnnn1C | -0.8% | 1.9% | 4.11µM* | -1.4%
CCSc1nnc(NC(=O)C2CCN(S(=O)(=O)c3ccccc3C(F)(F)F)CC2)s1 | -0.3% | -1.8% | 23.1µM* | 23.1µM*
COc1ccc(-c2onc(C)c2C)cc1S(=O)(=O)N(C)Cc1ccccc1 | 0.8% | -0.1% | . | 18.4µM*
CCN(CC)S(=O)(=O)c1ccc(C)c(NC(=S)N2CCN(c3ccccn3)CC2)c1 | 0.3% | 4.5% | 16.4µM* | ?
O=C(COc1ccccc1)NNc1c2ccccc2nc2ccccc12 | -0.9% | ? | 20.6µM* | .
O=C(CCCN1C(=O)/C(=C/c2ccccc2Cl)SC1=S)NNC(=O)c1cccnc1 | 11.4% | -11.6% | 8.3% | ?
O=C(CSC1=NCCS1)c1ccc(Cl)cc1 | 2.5% | -19.4% | ? | 13µM*
COc1ccc(C(=O)NC(CC(=O)O)c2cc([N+](=O)[O-])ccc2Cl)c(SC)c1 (stereo not drawn) | 2.4% | 0.5% | 8.5% | 0.8%
C=Cc1ccc(Cn2nc(-c3ccc(C)c(S(=O)(=O)N(CC)CC)c3)ccc2=O)cc1 | 5.7% | -5.2% | . | -4.5%
Cc1nn(CCCC(=O)Nc2ccccc2C(F)(F)F)c(=O)c2c1sc1ccccc12 | -1.3% | -8.1% | . | -8.2%
O=C(O)COc1ccc(/C=C/c2nc3ccc([N+](=O)[O-])cc3s2)cc1 | -0.1% | 8.1% | 27.5% | -4.4%
COc1ccccc1/C=C/c1nc(C#N)c(NC2CCCCC2)o1 | -0.4% | -21.4% | . | ?
O=C(OCC#CCSc1nnc(-c2cccc3ccccc23)o1)c1ccc(F)nc1 | . | -10.0% | . | 7.8%
COc1ccccc1CNc1ncc(-c2ccc(F)cc2)n1C | 0.3% | -1.0% | 0.7% | -5.2%
CN(C)S(=O)(=O)c1cccc(NC(=S)N/N=C/c2ccc(O)c(O)c2O)c1 | 3.5% | -17.3% | 16.4µM* | -26.7%
CCOC(=O)C(=CNc1cccnc1Oc1ccc(C)c2c1CCC2)C(=O)OCC | -0.3% | -19.0% | 14.6µM* | 18.4µM*
O=C(O)CN1C(=O)C=CC1=O | -1.0% | . | . | .
CCN1CCN(c2c(S(=O)(=O)c3ccc(OC)cc3)cnc3cc(OC)c(OC)cc23)CC1 | 0.3% | -10.9% | . | 5.2%
CCCn1c(C)cc(C(=O)COc2ccc(S(=O)(=O)N(CC)CC)cc2[N+](=O)[O-])c1C | 2.0% | 1.4% | 16.4µM* | ?
Cn1cccc1CC(=O)N/N=C/c1cccc2ccccc12 | 9.1% | -1.8% | -3.0% | 3.5%
Cc1cc(OCCN2CCOCC2)ccc1Cl | 6.6% | 14.2% | ? | ?
SMILES | Nrf2 activator | A549 viability | ELG1 repair inh | Nrf2 block
CCc1ccc(NC(=O)N2CC=C(c3c[nH]c4ccccc34)CC2)cc1 | 12.0% | ? | . | -19.9%
CCOC(=O)c1c(Nc2ccc(C)cc2)nnc(-c2ccccc2)c1-c1ccccc1 | 1.0% | -14.5% | . | 18.4µM*
O=C(Nc1ccc(C2SCCS2)cc1)c1ccccc1 | -1.9% | -4.1% | ? | ?
Cc1ccc(-c2noc(CSc3nnc(C)n3-c3ccc(C)c(C)c3)n2)cc1 | 4.8% | -11.8% | . | 16.4µM*
Cc1ccc(S(=O)(=O)N2C[C@H]3[C@H]4C(=O)N(Cc5ccccc5)C(=O)[C@H]4CC(=O)[C@H]3[C@@H]2c2ccccc2Cl)cc1 | -0.3% | . | . | .
COc1ccc(CCNC(=S)NC(=O)c2ccc(Br)cc2)cc1OC | 2.7% | 1.0% | ? | 14.6µM*
CCCCCCN(C(=O)CCl)c1ccccc1 | ? | 4.2% | ? | -0.4%
